Data as given in the supplement of paper PMC11732987, “Enantioselective OTUD7B fragment discovery through chemoproteomics screening and high-throughput optimisation” (Communications Chemistry, 2025).

What was measured:
Test in all cases: log2 ratio of Biotin-Ahx-Ub-VS probe labelling (fragment/DMSO); higher = less target engagement (more negative = stronger competition), active = hit call of the paper (q ≤ 0.05, log2 ratio ≤ -1)
Details in all cases: compound concentration: 200 uM; treatment time: 3 h
ALG13 = target: T1, ALG13 (UniProt Q9NP73)
T1 sequence (whole entry): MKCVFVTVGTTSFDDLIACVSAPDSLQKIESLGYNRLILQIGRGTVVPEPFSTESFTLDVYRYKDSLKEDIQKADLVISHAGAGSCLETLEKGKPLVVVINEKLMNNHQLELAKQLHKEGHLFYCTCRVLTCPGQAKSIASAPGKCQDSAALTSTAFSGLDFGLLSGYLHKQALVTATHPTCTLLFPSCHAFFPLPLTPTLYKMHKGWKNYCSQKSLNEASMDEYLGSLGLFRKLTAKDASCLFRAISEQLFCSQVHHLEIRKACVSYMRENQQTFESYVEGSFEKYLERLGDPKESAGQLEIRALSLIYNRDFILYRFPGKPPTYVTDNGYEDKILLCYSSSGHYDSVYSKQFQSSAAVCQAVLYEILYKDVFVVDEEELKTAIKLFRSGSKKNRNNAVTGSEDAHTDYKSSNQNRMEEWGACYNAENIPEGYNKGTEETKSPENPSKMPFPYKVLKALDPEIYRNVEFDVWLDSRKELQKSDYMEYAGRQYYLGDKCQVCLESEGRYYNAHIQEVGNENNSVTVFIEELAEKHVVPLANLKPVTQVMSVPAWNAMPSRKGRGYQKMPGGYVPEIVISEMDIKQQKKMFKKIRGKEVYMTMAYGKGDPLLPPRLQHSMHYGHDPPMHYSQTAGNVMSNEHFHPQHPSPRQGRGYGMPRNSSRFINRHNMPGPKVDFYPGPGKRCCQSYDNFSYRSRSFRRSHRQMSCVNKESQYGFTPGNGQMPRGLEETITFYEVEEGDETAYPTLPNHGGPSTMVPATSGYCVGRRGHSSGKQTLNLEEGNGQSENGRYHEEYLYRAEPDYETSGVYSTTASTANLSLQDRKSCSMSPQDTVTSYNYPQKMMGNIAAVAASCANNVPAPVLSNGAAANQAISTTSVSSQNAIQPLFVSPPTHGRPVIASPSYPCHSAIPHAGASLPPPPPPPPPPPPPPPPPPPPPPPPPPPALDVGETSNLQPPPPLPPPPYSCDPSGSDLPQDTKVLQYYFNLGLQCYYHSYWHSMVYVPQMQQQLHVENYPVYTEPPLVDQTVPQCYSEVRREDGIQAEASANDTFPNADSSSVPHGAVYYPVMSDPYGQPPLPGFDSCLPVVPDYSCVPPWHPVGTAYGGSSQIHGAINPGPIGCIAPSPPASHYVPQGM
Procedure, shortened: (§1)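 HEK293T lysate, 495 µg per sample in Tris/CHAPS/IGEPAL buffer with protease inhibitors, was treated in triplicate with fragment at 200 µM or vehicle for 3 h and then with Biotin-Ahx-Ub-VS at 0.5 µM final for 1 h. Labelled DUBs were NeutrAvidin-enriched, digested with LysC and trypsin, and run by diaPASEF LC-MS/MS. Spectronaut label-free quantities were global-median-normalised, and values are average log2 fragment/vehicle ratios by unpaired t-test on proteins with ≥2 unique peptides.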

ATXN3 = ATXN3 (UniProt P54252)
Procedure, shortened: as §1

BAP1 = target: T2, BAP1 (UniProt Q92560)
T2 sequence (whole entry): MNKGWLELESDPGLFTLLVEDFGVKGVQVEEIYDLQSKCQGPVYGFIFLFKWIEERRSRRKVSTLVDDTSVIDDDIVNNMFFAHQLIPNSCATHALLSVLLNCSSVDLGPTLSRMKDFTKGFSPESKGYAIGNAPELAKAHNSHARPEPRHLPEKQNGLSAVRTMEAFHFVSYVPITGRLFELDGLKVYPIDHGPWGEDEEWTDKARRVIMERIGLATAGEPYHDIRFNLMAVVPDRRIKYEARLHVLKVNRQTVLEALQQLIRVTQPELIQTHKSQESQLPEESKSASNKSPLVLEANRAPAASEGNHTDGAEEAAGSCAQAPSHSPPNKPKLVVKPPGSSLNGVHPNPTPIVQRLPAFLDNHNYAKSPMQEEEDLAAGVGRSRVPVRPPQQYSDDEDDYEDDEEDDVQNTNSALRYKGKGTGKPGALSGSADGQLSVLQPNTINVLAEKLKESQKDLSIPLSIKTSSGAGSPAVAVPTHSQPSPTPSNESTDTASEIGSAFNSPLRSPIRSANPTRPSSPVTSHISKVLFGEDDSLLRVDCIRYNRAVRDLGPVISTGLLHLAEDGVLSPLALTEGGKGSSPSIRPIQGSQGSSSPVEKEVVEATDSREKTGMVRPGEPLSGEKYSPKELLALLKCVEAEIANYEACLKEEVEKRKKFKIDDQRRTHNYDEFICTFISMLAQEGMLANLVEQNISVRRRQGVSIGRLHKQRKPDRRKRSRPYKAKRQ
Procedure, shortened: as §1

EIF3F = EIF3F (UniProt O00303)
Procedure, shortened: as §1

EIF3H = EIF3H (UniProt O15372)
Procedure, shortened: as §1

FAM105A = target: T3, FAM105A (UniProt Q9NUU6)
T3 sequence (whole entry): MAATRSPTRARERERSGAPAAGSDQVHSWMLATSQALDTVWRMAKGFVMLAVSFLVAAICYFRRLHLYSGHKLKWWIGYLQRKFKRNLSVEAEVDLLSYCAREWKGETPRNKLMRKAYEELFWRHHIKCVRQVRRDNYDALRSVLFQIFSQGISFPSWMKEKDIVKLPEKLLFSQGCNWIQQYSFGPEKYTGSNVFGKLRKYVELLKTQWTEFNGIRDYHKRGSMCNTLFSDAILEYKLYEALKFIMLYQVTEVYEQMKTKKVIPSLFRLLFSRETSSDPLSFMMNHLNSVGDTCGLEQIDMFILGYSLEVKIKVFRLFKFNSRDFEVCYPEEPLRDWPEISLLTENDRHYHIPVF
Procedure, shortened: as §1

OTUB1 = OTUB1 (UniProt Q96FW1)
Procedure, shortened: as §1

OTUD4 = target: T4, OTUD4 (UniProt Q01804)
T4 sequence (whole entry): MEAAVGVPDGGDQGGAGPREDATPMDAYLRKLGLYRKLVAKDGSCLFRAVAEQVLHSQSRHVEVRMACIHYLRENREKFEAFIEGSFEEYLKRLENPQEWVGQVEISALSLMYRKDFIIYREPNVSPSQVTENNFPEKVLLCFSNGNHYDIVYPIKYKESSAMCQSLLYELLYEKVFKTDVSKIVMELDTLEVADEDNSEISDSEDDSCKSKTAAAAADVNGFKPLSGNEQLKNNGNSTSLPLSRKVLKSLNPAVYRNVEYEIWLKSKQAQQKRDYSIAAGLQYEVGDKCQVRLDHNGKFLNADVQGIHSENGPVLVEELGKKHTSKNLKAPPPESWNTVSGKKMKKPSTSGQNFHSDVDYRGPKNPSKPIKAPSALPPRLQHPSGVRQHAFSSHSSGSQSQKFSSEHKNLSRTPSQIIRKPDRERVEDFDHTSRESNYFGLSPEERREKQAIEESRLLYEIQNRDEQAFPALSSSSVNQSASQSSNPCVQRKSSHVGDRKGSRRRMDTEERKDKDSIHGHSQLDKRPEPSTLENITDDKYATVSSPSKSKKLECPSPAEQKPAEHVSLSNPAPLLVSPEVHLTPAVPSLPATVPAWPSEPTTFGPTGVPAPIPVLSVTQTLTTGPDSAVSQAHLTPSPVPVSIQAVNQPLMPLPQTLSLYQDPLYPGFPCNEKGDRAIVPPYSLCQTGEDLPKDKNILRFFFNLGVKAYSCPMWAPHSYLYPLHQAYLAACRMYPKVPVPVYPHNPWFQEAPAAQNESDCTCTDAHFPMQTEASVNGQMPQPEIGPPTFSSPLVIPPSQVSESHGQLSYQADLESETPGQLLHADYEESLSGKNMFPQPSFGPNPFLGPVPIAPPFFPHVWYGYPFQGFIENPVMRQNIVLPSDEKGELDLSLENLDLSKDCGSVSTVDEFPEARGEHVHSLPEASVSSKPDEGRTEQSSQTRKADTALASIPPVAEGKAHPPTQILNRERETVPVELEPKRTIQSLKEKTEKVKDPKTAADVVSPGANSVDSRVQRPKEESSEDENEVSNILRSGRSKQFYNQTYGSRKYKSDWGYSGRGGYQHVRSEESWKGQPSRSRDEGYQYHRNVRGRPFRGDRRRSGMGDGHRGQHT
Procedure, shortened: as §1

OTUD5 = target: T5, OTUD5 (UniProt Q96G74)
T5 sequence (whole entry): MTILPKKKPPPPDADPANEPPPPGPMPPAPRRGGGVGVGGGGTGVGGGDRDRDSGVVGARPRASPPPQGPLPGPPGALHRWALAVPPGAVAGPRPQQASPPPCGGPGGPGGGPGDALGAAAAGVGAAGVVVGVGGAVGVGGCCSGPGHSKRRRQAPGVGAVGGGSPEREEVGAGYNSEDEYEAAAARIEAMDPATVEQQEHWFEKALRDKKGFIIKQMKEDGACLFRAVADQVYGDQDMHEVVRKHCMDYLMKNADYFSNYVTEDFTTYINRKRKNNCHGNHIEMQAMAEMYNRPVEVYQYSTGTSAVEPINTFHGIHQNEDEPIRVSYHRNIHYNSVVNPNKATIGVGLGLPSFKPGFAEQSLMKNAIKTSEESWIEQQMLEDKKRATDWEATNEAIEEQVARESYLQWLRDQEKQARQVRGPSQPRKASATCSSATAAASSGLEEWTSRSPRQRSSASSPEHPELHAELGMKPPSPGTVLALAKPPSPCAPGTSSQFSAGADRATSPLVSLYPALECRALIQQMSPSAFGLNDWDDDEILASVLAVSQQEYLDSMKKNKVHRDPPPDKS
Procedure, shortened: as §1

Measured: log2 ratio of Biotin-Ahx-Ub-VS probe labelling

Chain of EIF3F (O00303 whole entry): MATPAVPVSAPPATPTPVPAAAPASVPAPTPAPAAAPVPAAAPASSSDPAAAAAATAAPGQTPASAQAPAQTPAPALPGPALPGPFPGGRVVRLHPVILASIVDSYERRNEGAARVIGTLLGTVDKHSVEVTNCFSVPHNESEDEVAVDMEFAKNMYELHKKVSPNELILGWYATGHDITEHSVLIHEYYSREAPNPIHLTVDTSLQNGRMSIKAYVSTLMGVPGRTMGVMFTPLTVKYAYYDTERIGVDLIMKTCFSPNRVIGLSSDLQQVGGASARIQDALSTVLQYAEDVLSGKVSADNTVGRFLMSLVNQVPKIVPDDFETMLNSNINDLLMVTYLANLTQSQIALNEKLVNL
Chain of EIF3H (O15372 whole entry): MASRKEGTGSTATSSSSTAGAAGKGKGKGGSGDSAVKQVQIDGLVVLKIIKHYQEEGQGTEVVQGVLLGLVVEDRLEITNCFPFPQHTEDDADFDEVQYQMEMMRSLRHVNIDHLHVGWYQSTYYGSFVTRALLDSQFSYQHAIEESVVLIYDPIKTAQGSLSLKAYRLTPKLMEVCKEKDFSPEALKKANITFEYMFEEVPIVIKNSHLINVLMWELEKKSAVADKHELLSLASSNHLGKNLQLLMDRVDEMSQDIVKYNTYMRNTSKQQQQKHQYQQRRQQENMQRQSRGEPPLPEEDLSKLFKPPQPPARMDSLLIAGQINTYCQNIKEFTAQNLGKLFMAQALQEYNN
Chain of ATXN3 (P54252 whole entry): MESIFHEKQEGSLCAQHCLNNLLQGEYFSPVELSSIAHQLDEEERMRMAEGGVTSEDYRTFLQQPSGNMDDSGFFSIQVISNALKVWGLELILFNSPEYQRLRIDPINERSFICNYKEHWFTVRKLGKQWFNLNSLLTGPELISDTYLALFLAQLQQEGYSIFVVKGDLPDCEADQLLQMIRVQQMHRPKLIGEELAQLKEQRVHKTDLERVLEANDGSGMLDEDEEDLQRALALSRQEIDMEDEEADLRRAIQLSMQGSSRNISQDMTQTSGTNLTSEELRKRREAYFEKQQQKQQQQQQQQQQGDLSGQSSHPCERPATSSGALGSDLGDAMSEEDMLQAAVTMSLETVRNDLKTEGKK
Chain of OTUB1 (Q96FW1 whole entry): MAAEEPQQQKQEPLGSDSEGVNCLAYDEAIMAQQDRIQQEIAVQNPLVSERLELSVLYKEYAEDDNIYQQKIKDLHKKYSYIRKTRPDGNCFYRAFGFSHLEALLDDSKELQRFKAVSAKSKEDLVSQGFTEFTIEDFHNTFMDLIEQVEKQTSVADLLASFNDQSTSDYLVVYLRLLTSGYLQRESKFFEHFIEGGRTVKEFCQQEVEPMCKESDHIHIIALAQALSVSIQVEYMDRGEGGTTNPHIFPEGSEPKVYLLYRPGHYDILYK

Cc1ccc(N(C(=O)CCl)C2C=CS(=O)(=O)C2)cc1 (centres undefined)
inactive: ALG13 -0.425 | ATXN3 0.116 | BAP1 -0.0645 | EIF3F -0.128 | EIF3H -0.276 | FAM105A 0.167 | OTUB1 -0.0537 | OTUD4 0.0564 | OTUD5 -0.00864
